Screening data from PubChem BioAssay.
This is a sample that favours compounds with a hit; in the whole collection about 21% have one here.
CHX counter: affects cycloheximide protein synthesis inhibition readout, counter-screen; 12% of 300,000 active; cell reporter, cycloheximide protein synthesis inhibition counterscreen; max response, %; AID 2314; in the data active = max response mostly above about 13%, no sharp cut-off; inactive = mostly below about 14%; also: read at 38.3 µM for the half of the compounds with a filed dose; 0% is about no effect
SARS PLpro yeast: blocks SARS-CoV papain-like protease in a yeast assay. S. cerevisiae expressing SARS-CoV PLpro, growth rescue. Potency, µM (titrated, usually from 32.9 µM), for inactives: top-dose activity, positive = growth rescue, most hits filed as activators. 0.19% of 330,000 active. AID 485353; calls by dose curve; also: potency is read from the fitted curve at half-maximal effect; 0% is about no effect; nearly all actives have a fitted effect of over 55% in size
Pf growth 96h: P. falciparum growth inhibition at 96 hour, primary screen for plastid delayed-death inhibitors; P. falciparum luciferase reporter growth, 96 h; Potency, µM (highest dose often 28.7 µM), without a hit: at the top dose activity change, negative = inhibition, hits mostly inhibitors; 6.9% of 320,000 active; AID 504834; also: potency is read from the fitted curve at half-maximal effect; % is scaled to controls: 0 for no effect and ±100 for the full control effect
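Compounds incubated with erythrocytes infected by luciferase-expressing P. falciparum (2% hematocrit, 0.05% parasitemia final) for 96 hours, 37 C in 5% CO2. Growth inhibition scored as decreased luciferase luminescence.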
Pf growth 48h: P. falciparum growth inhibition at 48 hours (one generation); AID 504832; Potency, µM (top dose mostly 28.7 µM), for inactives: at the highest dose activity change, negative = inhibition, hits mostly inhibitors; 5.9% of 310,000 active; P. falciparum luciferase growth in erythrocytes, 48 h; also: potency is read from the fitted curve at half-maximal effect; % is scaled to controls: 0 for no effect and ±100 for the full control effect
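Compounds are pin-transferred into medium, infected erythrocytes (2% hematocrit, 0.1% parasitemia final) are added, and plates sit one parasite generation at 37 C in 5% CO2. Detection reagent is then added and luminescence measured.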
NS1 function inh: blocks influenza NS1 protein function; Potency, µM (doses to about 46.1 µM), for inactives: at the top dose activity, positive = more growth; 0.4% of 270,000 active; AID 2326; calls by dose curve; also: potency is read from the fitted curve at half-maximal effect; actives are rising curves; nearly all actives have a fitted effect of over 50% in size
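OD600 was taken as the measure of yeast growth restored by compound in an NS1-expressing S. cerevisiae strain. Cells had been washed out of glucose medium and diluted 1:100 into galactose -URA medium, pH 6.0.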
Shiga toxin inh: blocks Shiga toxin action in Vero cells | 9.2% of 290,000 active | Vero cells, Shiga toxin protein synthesis inhibition reporter | inhibition, % at 38.7 µM | AID 2315; in the data active = inhibition mostly above about 28%, no sharp cut-off; inactive = mostly below about 43%; also: 0% is about no effect
The depositor's hits bear a star; [ ] = dose if it differs, or a comment. Unless noted, calls follow the shape of the dose curve; as a rule, active = well fitted inhibition curve with a large enough effect; inconclusive = small, poorly fitted or top-dose-only effect, or another doubt; inactive = no such curve, though single readings can be large or run the other way.

Results for CC(NC(=O)c1cc(-c2cccs2)on1)c1ccccc1 (stereo not drawn) ?
CHX counter: 9.8; SARS PLpro yeast: 11.0%; Pf growth 96h: -98.3%; Pf growth 48h: 14.9%; NS1 function inh: 4.0%; Shiga toxin inh: 5.2

Results for O=C(O)c1cn(-c2ccccc2)nc1-c1ccc(F)cc1 ?
CHX counter: -2.7; SARS PLpro yeast: -3.5%; Pf growth 96h: 0.0%; Pf growth 48h: 32.0%; Shiga toxin inh: -11.3

What do the screens show for `CCOc1ccc2nc3c(cc2c1)CN(CCOC)C(=NC)S3`?
CHX counter: 12.6; SARS PLpro yeast: 8.9%; Pf growth 96h: 2.08µM*; Pf growth 48h: inconclusive; NS1 function inh: -2.9%; Shiga toxin inh: 14.6

How did COc1ccccc1OCC(=O)NC1CCCCCCC1 do in these assays?
SARS PLpro yeast: -10.7%

What do the screens show for `Cn1c(C(=O)NCCCN2CCN(c3ccccc3F)CC2)cc2c(=O)n(C)c3ccccc3c21`?
CHX counter: -3.8; SARS PLpro yeast: 3.8%; Pf growth 96h: 9.28µM*; NS1 function inh: -37.6%; Shiga toxin inh: -15.8

How did Cc1ccc(S(=O)(=O)N/N=c2\oc3ccccc3cc2C(=O)Nc2cccc(C)c2)cc1 do in these assays?
CHX counter: 61.9*; SARS PLpro yeast: 0.0%; Pf growth 96h: 31.2%; Pf growth 48h: -8.3%; NS1 function inh: 7.4%; Shiga toxin inh: 70.9*

Results for COc1ccc(C2CC(c3cccs3)=NN2C(=O)COC(=O)C2CCCCC2)cc1OC (stereo not drawn) ?
CHX counter: -1.6; SARS PLpro yeast: -2.6%; Pf growth 96h: inconclusive; Pf growth 48h: inconclusive; NS1 function inh: 15.3%; Shiga toxin inh: 3.8

What do the screens show for `COc1ccc(-c2ccc(CCC(=O)O)n2-c2ccccc2OC)cc1`?
CHX counter: 7.6; SARS PLpro yeast: 4.6%; Pf growth 96h: 2.1%; Pf growth 48h: 24.1%; NS1 function inh: 22.1%; Shiga toxin inh: -8.1

Results for Cc1ccc(OCC(=O)NCCCNC(=O)c2ccncc2)cc1C ?
CHX counter: -1.0; SARS PLpro yeast: 1.1%; Pf growth 96h: -18.8%; Pf growth 48h: -13.3%; NS1 function inh: 7.2%; Shiga toxin inh: -2.0

How did CCCOc1ccc(-c2nnn(CC(=O)c3ccc4c(c3)OCCO4)n2)cc1 do in these assays?
CHX counter: -2.1; SARS PLpro yeast: -10.5%; Pf growth 96h: 7.38µM*; Pf growth 48h: inconclusive; NS1 function inh: -23.5%; Shiga toxin inh: -2.7

What do the screens show for `COCCN(C(=S)Nc1cccc(OC)c1)C1CCN(C(C)=O)CC1`?
CHX counter: -3.9; SARS PLpro yeast: -22.3%; Pf growth 96h: 21.4%; Pf growth 48h: -7.3%; NS1 function inh: 4.2%; Shiga toxin inh: -1.3

What do the screens show for `CCCCOc1cccc(NC(=O)CSc2nccn2C)c1`?
CHX counter: 8.8*; SARS PLpro yeast: -1.0%; Pf growth 96h: -12.6%; Pf growth 48h: 20.2%; NS1 function inh: -2.3%; Shiga toxin inh: 37.2

What do the screens show for `CCSc1nnc(NC(=O)C2(C)Cc3ccccc3C(=O)O2)s1` (stereo not drawn)?
CHX counter: -0.8; SARS PLpro yeast: -5.2%; Pf growth 96h: -3.9%; Pf growth 48h: 13.1µM*; NS1 function inh: -31.0%; Shiga toxin inh: 1.7

Results for Cc1ccc2nc(N/C(=N/S(=O)(=O)c3ccc(F)cc3)c3ccccc3)sc2c1 ?
CHX counter: 48.1*; SARS PLpro yeast: -8.7%; Pf growth 96h: 109.3%; Pf growth 48h: 117.8%; NS1 function inh: 3.3%; Shiga toxin inh: 131.6*

Results for Nc1c(C(=O)NC2CC2)c2nc3ccccc3nc2n1-c1ccc2c(c1)OCO2 ?
CHX counter: -2.7; SARS PLpro yeast: 13.0%; Pf growth 96h: inconclusive; Pf growth 48h: 1.2%; NS1 function inh: -52.4%; Shiga toxin inh: 23.6

How did CN(CC(O)COc1ccccc1F)C1CCCCC1 (stereo not drawn) do in these assays?
CHX counter: 0.5; SARS PLpro yeast: 0.5%; Pf growth 96h: 35.1%; Pf growth 48h: -15.9%[5.75 µM]; NS1 function inh: 2.3%; Shiga toxin inh: -5.8

How did CCCC(=O)Nc1ccc(-c2nc3cc(C)c(C)cc3o2)cc1 do in these assays?
CHX counter: 35.5*; SARS PLpro yeast: -2.5%; Pf growth 96h: inconclusive; Pf growth 48h: 201.0%; NS1 function inh: -94.8%; Shiga toxin inh: 119.1*

Results for O=C(CC(=O)N/N=C/c1ccccc1)NCc1ccccc1 ?
CHX counter: -2.4; SARS PLpro yeast: 0.0%; Pf growth 96h: 10.4µM*; Pf growth 48h: 0.2%; NS1 function inh: 10.2%; Shiga toxin inh: -5.4

How did Cc1ccccc1Cn1cc(S(=O)(=O)CC(=O)Nc2nccs2)c2ccccc21 do in these assays?
CHX counter: -0.7; SARS PLpro yeast: -3.2%; Pf growth 96h: -29.1%; Pf growth 48h: 11.7µM*; NS1 function inh: -11.6%; Shiga toxin inh: 11.4

Results for Cc1ccc(S(=O)(=O)Nc2cccc(-c3cn4ccsc4n3)c2)cc1 ?
CHX counter: 9.6*; SARS PLpro yeast: -5.2%; Pf growth 96h: 5.2%; Pf growth 48h: -4.2%; NS1 function inh: 7.4%; Shiga toxin inh: -3.6

How did O=C(O)Cn1c(O)c(C2=c3ccccc3=NC2=O)sc1=O do in these assays?
CHX counter: 10.5; SARS PLpro yeast: -0.4%; Pf growth 96h: 27.1%; Pf growth 48h: 12.4%; NS1 function inh: 4.5%; Shiga toxin inh: 20.8

What do the screens show for `Nc1c(C(=O)N/N=C/c2cccnc2)cnn1-c1ccccc1`?
CHX counter: 46.7*; SARS PLpro yeast: 7.1%; Pf growth 96h: 119.7%; Pf growth 48h: 111.9%; NS1 function inh: 16.5%; Shiga toxin inh: 50.7*

Results for Cc1nnc(Sc2cc(C(=O)NCc3ccco3)c3ccccc3n2)s1 ?
CHX counter: 35.4*; SARS PLpro yeast: -3.3%; Pf growth 48h: inconclusive; NS1 function inh: -27.1%; Shiga toxin inh: 59.9

What do the screens show for `O=C(COc1ccccc1-c1ccccc1)NNC(=O)NC1CCCCC1`?
CHX counter: 0.9; SARS PLpro yeast: -0.4%; Pf growth 96h: -7.3%; Pf growth 48h: inconclusive; NS1 function inh: 2.7%; Shiga toxin inh: -16.1

Results for CC(Cc1nnc(N)s1)c1ccccc1 (stereo not drawn) ?
CHX counter: -1.4; SARS PLpro yeast: 0.1%; Pf growth 96h: -2.2%; Pf growth 48h: 10.5%; NS1 function inh: 3.3%; Shiga toxin inh: -7.8

How did COc1ccc2[nH]c(C(=O)Nc3ccc(C)c(F)c3)cc2c1 do in these assays?
CHX counter: 35.8*; SARS PLpro yeast: -0.2%; Pf growth 96h: 39.1%; Pf growth 48h: 28.6%; NS1 function inh: -1.7%; Shiga toxin inh: 69.5*

What do the screens show for `COc1cc(-c2cc(C(=O)Nc3nc4ccccc4s3)c3ccccc3n2)cc(OC)c1OC`?
CHX counter: 18.1*; SARS PLpro yeast: 5.5%; Pf growth 96h: -0.4%; Pf growth 48h: -5.3%; NS1 function inh: 8.0%; Shiga toxin inh: 2.8
